Compound activity: PubChem BioAssay, National Center for Advancing Translational Sciences (NCATS)
This is one part of a sample in which hits are shown more often than they occur.
LmPK inh: qHTS Assay for Inhibitors of Leishmania Mexicana Pyruvate Kinase (LmPK). Q27686. purified LmPK, Kinase-Glo ATP luminescence, 1 h. Potency, µM (series often up to 57.5 µM), for the others: top-dose activity change, negative = inhibition, most hits filed as inhibitors. 0.37% of 290,000 active; note: potency is the fitted concentration of half-maximal effect; % is set by controls: 0 for no effect and ±100 for the full control effect
Target sequence (Q27686 whole entry, looked up): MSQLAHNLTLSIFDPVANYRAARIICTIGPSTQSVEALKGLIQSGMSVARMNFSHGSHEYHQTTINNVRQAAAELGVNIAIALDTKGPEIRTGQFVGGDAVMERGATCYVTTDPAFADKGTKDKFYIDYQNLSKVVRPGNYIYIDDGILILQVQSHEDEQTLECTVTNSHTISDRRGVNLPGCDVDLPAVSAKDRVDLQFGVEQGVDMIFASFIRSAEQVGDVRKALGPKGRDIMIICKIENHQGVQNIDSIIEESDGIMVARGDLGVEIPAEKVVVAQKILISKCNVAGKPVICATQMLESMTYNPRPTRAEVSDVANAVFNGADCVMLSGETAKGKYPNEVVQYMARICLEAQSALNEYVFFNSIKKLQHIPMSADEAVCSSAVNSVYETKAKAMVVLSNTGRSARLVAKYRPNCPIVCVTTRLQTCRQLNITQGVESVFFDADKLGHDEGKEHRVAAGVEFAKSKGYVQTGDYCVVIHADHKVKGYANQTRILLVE
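ATP generated from ADP (0.1 mM) and PEP (0.5 mM) by 0.1 nM LmPK over 1 h at room temperature (pH 7.2 imidazole buffer) was detected by coupled luciferase luminescence. Values were normalized to uninhibited and no-enzyme wells.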
Shiga inhibitor: A qHTS for Small Molecule Inhibitors of Shiga Toxin; Vero cells, Shiga toxin protein synthesis inhibition reporter; inhibition, % at 38.7 µM; 9.2% of 290,000 active; AID 2315, 2010; in the data active = inhibition mostly above about 28%, no sharp cut-off; inactive = mostly below about 43%; note: 0% is about no effect
TbPYK inhibitor: qHTS of Trypanosoma Brucei Inhibitors. pyruvate kinase (Trypanosoma brucei), Q57TT1. TbPYK enzyme, Kinase-Glo Plus ATP luminescence, 45 min. Potency, µM (doses to about 76.8 µM), inactives show at the top dose activity, negative = inhibition, actives largely listed as inhibitors. 0.12% of 410,000 active; note: potency is the fitted concentration of half-maximal effect; % is set by controls: 0 for no effect and ±100 for the full control effect; nearly all actives have a fitted effect of over 50% in size
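Quantitative HTS: titrated library compounds versus trypanosomal pyruvate kinase in TEA buffer (pH 7.2) containing KCl, MgCl2, BSA and Tween-20. Reactions were initiated with ADP, 130 uM final. Kinase-Glo Plus luminescence was read after 45 min at RT.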
FBPA Giardia inh: qHTS Assay for Inhibitors of Fructose-1,6-bisphosphate Aldolase from Giardia Lamblia; A8B2U2; purified Giardia FBPA; Potency, µM (doses to about 59.6 µM), without a hit: at the top dose activity, negative = inhibition, usual class: inhibitors; 0.71% of 290,000 active; AID 2451, 2010; note: potency is the fitted concentration of half-maximal effect; % is set by controls: 0 for no effect and ±100 for the full control effect; nearly all actives have a fitted effect of over 55% in size
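40 nM FBPA preincubated 10 min at RT with compound (up to 57.5 uM final), then substrate plus GAPDH/TPI/NAD/arsenate coupling and diaphorase/resazurin added. Fluorescence read after 20 min at RT, 525/598 nm.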
RE007 growth inh: qHTS Assay for Inhibitors of the HIV-1 protein Vpr. S. pombe RE007 Vpr strain, BacTiter-Glo ATP luminescence, 24 h. 0.21% of 360,000 active. Potency, µM (doses to about 92.2 µM), for inactives: at the highest dose activity change, negative = less growth, usual class: inhibitors. AID 651644, 2012; active = well fitted falling curve with a large enough effect; inconclusive = small, poorly fitted or top-dose-only effect; inactive = no such curve, though single readings can be large or run the other way; note: potency is the fitted concentration of half-maximal effect; % is set by controls: 0 for no effect and ±100 for the full control effect; nearly all actives have a fitted effect of over 50% in size
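Fission yeast strain RE007, carrying one chromosomally integrated HIV-1 vpr copy, was seeded at OD 0.01 in PMG+AL medium with 23 nL pinned compound. After 24 h at 30 °C and 99% humidity, viability was read by BacTiter-Glo luminescence.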
Cycloheximide cs: Cycloheximide Counterscreen for Small Molecule Inhibitors of Shiga Toxin; cell reporter, cycloheximide protein synthesis inhibition counterscreen; max response, %; 12% of 300,000 active; in the data active = max response mostly above about 13%, no sharp cut-off; inactive = mostly below about 14%; note: read at 38.3 µM for the half of the compounds with a filed dose; 0% is about no effect
Starred values were filed as active, the others as inactive; u = inconclusive; x = not tested or not shown; [ ] = remark or other dose. Unless noted, calls come from the whole dose curve; as a rule, active = well fitted curve in the direction sought with a large enough effect; inconclusive = small, poorly fitted or top-dose-only effect, or another doubt; inactive = no such curve, though single readings can be large; an effect the other way counts as inactive or inconclusive.

SMILES	LmPK inh	Shiga inhibitor	TbPYK inhibitor	FBPA Giardia inh	RE007 growth inh	Cycloheximide cs
COCCCn1c(SCC(=O)OC2CCCCC2)nnc1-c1ccco1	4%	19	-5%	4%[12.9 µM]	-23%	17*
CC(=O)NC1C(OCc2ccccc2)OC2COC(c3ccccc3)OC2C1OCC(=O)O (stereo unspecified)	-5%	33	-15%	1%	0%	41*
CCCCn1nnnc1SCC(=O)Nc1ccc2c(c1)OCCO2	-2%	17	-6%	0%	7%	7
Cc1ccccc1CNC(=O)CCCn1c(=O)c2cccn2c2ccccc21	x	x	2%	x	x	x
CC(C)CC(=O)NC(=S)Nc1ccc(Cl)cn1	-1%	119*	8%	-1%	-17%	34*
O=C(N/N=C/c1ccc(Br)o1)c1ccc2c(c1)OCCO2	-7%	101*	-10%	-14%	-22%	57*
CC(=O)c1cccc(OCc2cc(C(=O)N(C)Cc3cnccn3)no2)c1	2%	88*	-2%	-7%	1%	51*
c1ccc(-c2cccc(-c3ccccc3)n2)cc1	-1%	54*	-16%	0%	3%	48*
CCCCOc1ccc(-c2nnn(CC(=O)NCCc3c[nH]c4ccccc34)n2)cc1	5%	25	-8%	-2%	-4%	15*
CC(=O)Cn1ncc(N2CCOCC2)c(Cl)c1=O	1%	-4	-2%	2%	x	7
N#CCCn1c(SCC(=O)c2c[nH]c3ccccc23)nc2ccccc21	-2%	-11	2%	1%	11%	-4
CC(C)(O)C(=O)N=Nc1c(O)[nH]c2ccccc12	-8%	61*	-4%	0%	8%	33*
CC(=O)Nc1cccc(-c2ccnc3c2CC(C)(C(=O)NCc2ccc(F)c(F)c2)O3)c1 (stereo unspecified)	x	x	5%	x	-4%	x
CC1(c2ccccc2)NC(=S)N2C1NC(=S)N2c1ccccc1 (stereo unspecified)	2%	18	-12%	u	2%	1
CC(C)C[C@@H](NC(=O)[C@@H](COC(C)(C)C)NC(=O)[C@H](Cc1ccc(O)cc1)NC(=O)[C@@H](CO)NC(=O)[C@@H](Cc1c[nH]c2ccccc12)NC(=O)[C@@H](Cc1cnc[nH]1)NC(=O)[C@@H]1CCC(=O)N1)C(=O)N[C@H](CCCN=C(N)N)C(=O)N1CCC[C@H]1C(=O)NNC(N)=O	x	x	-9%	x	x	x
COc1ccc(C(=O)Nc2nnc(SCC(=O)NCc3ccco3)s2)c(OC)c1	-1%	33*	5%	x	-3%	35*
COCCNC(=O)C(c1ccc(C)o1)N(C(=O)C(=O)NC1CCCCC1)c1ccc(F)cc1 (stereo unspecified)	3%	-17	-7%	-17%	-4%	-2
COc1ccc(N2CCN(C3CCCN(C(=O)CN4CCCC4=O)C3)CC2)cc1 (stereo unspecified)	-1%	2	-2%	8%	2%	-4
CCOC(=O)C1(Cc2cccc(OC)c2)CCCN(C(=O)CCc2cccnc2)C1 (stereo unspecified)	0%	69*	-4%	2%	-2%	46*
Cn1c(CN2CCCCC2)nc2cc(NC(=O)c3ccccc3Cl)ccc21	2%	72*	4%	1%	-13%	44*
Cc1cc(C(=O)OCC(=O)c2ccc(Br)s2)c(C)o1	-8%	36	x	-5%	x	33*
CC(=O)Cc1nsc(NC(=O)c2cccc(F)c2)n1	-15%	72*	-3%	-10%	7%	41*
Cc1ccc(/C=C/C(=O)c2nc3ccccc3[nH]2)cc1	-19%	68*	0%	-1%	-22%	45*
COc1ccc(CCN2CN(S(=O)(=O)c3ccc(C)cc3)c3nc4ccccc4nc32)cc1OC	-1%	-7	-2%	0%	7%	-2
COCCn1c(=O)c(-c2cn(C)c3ccccc23)nc2cnc(Oc3ccccc3)nc21	x	x	-3%	-7%	x	x
Oc1ccc(/C=N/Nc2ncnc3c2ncn3Cc2ccccc2)cc1O	-1%	35	3%	u	8%	4
O=C(NNC(=O)c1cc(-c2cccnc2)nc2ccccc12)Nc1ccc(Cl)cc1	-3%	36	-6%	-9%	-17%	45*
Cc1ccc(OCC(=O)NN2C(=O)c3ccccc3C2=O)cc1	4%	-2	-5%	0%	14%	-5
CCn1c(O)c(/C=C2\C=Nc3ccccc32)sc1=Nc1ccc(C)cc1	0%	32	-3%	4%	-7%	-2
O=C(Oc1ccc(Cl)c2cccnc12)N1CCCCC1	3%	35	-16%	0%	-6%	12
